Laboratory results from the supplement of paper PMC12350171.
Where a name gives a salt, the structure may show the parent alone. Unmarked numbers belong to inactive results.

Experiments:
Settings in all cases: 20 µM
[1] = system: Salmonella enterica typhimurium; experiment: growth AUC normalised to DMSO control (fraction of control); higher = less growth inhibition, active = hit call of the paper
Summary of the method: (§1)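 For the AUC endpoint, growth curves were integrated by the trapezoidal rule up to the exponential-to-stationary transition and normalised to DMSO controls on the same plate. The curves came from OD578 readings taken hourly for 24 h, in three biological replicates. Pathogens had been passaged anaerobically twice and inoculated at an OD578 of 0.01 into pre-reduced mGAM plates carrying 20 μM compound and 1% DMSO, sealed with breathable membranes. Medium for Haemophilus parainfluenzae also contained hemin and NAD.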

[2] = system: Shigella flexneri; experiment: as above
Summary of the method: as §1

[3] = system: Vibrio cholerae; experiment: as above
Summary of the method: as §1

[4] = system: Yersinia pseudotuberculosis; experiment: as above
Summary of the method: as §1

[5] = system: P. vulgatus WT; experiment: growth AUC normalised to DMSO control (median) (fraction of control); higher = less growth inhibition, active = hit call of the paper
Summary of the method: (§2)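 Each strain went through two overnight passages under anaerobic conditions before growth in mGAM in 96-well plates, starting at OD578 0.01, with each compound from the approved-drug library at 20 μM and 1% DMSO. Inside an anaerobic incubator, OD578 was recorded every hour for 24 h. Growth curves were cut off at entry into stationary phase, and the area under the curve was calculated by the trapezoidal rule and normalised to vehicle wells on the same plate. Reported values are medians of three biological replicates.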

[6] = system: S. enterica typhimurium WT; experiment: as above
Summary of the method: as §2

[7] = system: S. enterica typhimurium tolC KO; experiment: as above
Summary of the method: as §2

[8] = system: P. vulgatus RND KO; experiment: as above
Summary of the method: as §2
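Throughout, for growth AUC normalised to DMSO control (median): active when median AUC fell below 0.1.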

Row | SMILES | growth AUC normalised to DMSO control [1] | growth AUC normalised to DMSO control [2] | growth AUC normalised to DMSO control [3] | growth AUC normalised to DMSO control [4] | growth AUC normalised to DMSO control [5] | growth AUC normalised to DMSO control [6] | growth AUC normalised to DMSO control [7] | growth AUC normalised to DMSO control [8]
1 | CC1(C)S[C@@H]2[C@H](NC(=O)[C@H](N)c3ccccc3)C(=O)N2[C@H]1C(=O)O [Ampicillin trihydrate] | 0.00858 (active) | 0.0549 (active) | 0.254 (active) | 0.0564 (active) | 0.0887 (active) | 0.0624 (active) | 0.0201 (active) | –
2 | Cc1ccc(/C(=C\CN2CCCC2)c2ccccn2)cc1 [Triprolidine hydrochloride] | – | 0.97 | 0.967 | 0.992 | 0.99 | 1 | 0.978 | 1
3 | Nc1nc2ccc(OC(F)(F)F)cc2s1 [Riluzole hydrochloride] | 1.01 | 0.993 | 0.937 | 0.984 | – | 0.979 | 0.976 | 0.999
4 | N[C@H](Cc1ccccc1)C(=O)O [D-phenylalanine] | – | – | – | – | 0.985 | 0.995 | 1 | 0.996
5 | CC(C)C(=O)OCC(=O)[C@@]12O[C@H](C3CCCCC3)O[C@@H]1C[C@H]1[C@@H]3CCC4=CC(=O)C=C[C@]4(C)[C@H]3[C@@H](O)C[C@@]12C [Ciclesonide] | – | – | – | – | 1.02 | 1.01 | 1.01 | 1.02
6 | Cc1cccc(C)c1OCC(=O)N[C@@H](Cc1ccccc1)[C@@H](O)C[C@H](Cc1ccccc1)NC(=O)[C@H](C(C)C)N1CCCNC1=O [Lopinavir] | – | – | – | – | 1.07 | 1.01 | 1.01 | 1.06
7 | Oc1c(Cl)cc(Cl)cc1Sc1cc(Cl)cc(Cl)c1O [Bithionol] | – | – | – | – | 0.0115 (active) | 0.991 | 0.0167 (active) | 0.0149 (active)
8 | CC(=O)Nc1ccc(C(=O)O)cc1 [Acedoben] | – | – | – | – | 1.01 | 1 | 0.997 | 0.997
9 | CCCCC1=NC2(CCCC2)C(=O)N1Cc1ccc(-c2ccccc2-c2nnn[nH]2)cc1 [Irbesartan] | – | – | – | – | 1 | 1.01 | 0.987 | 0.985
10 | O=C1[C@H](CC[C@H](O)c2ccc(F)cc2)[C@@H](c2ccc(O)cc2)N1c1ccc(F)cc1 [Ezetimibe] | – | – | – | – | 0.918 | 1 | 0.828 | 0.901
11 | COc1ccc(-c2noc(CC(=O)O)c2-c2ccc(OC)cc2)cc1 [Mofezolac] | – | – | – | – | 1.03 | 1.01 | 0.998 | 0.999
12 | CC(C)Nc1cccnc1N1CCN(C(=O)c2cc3cc(NS(C)(=O)=O)ccc3[nH]2)CC1 [Delavirdine] | – | – | – | – | 1.07 | 1.02 | 0.98 | 1.02
13 | Nc1ccc(S(=O)(=O)Nc2cnc3ccccc3n2)cc1 [Sulfaquinoxaline sodium salt] | – | – | – | – | 1.04 | 0.985 | 1 | 1.01
14 | CN[C@@H]1[C@@H](O[C@H]2O[C@H](CO)[C@@H](N)[C@H](O)[C@H]2O)OC2C[C@@H](N)[C@@H](O[C@H]3[C@H](O)[C@@H](O)[C@H](N)C[C@@H]3N)OC2[C@@H]1O (stereo partly drawn) [Apramycin] | – | – | – | – | 0.998 | 1.01 | 0.996 | 1
15 | CCN1CCN(Cc2ccc(Nc3ncc(F)c(-c4cc(F)c5nc(C)n(C(C)C)c5c4)n3)nc2)CC1 [Abemaciclib] | – | – | – | – | 0.961 | 1 | 0.909 | 0.994
16 | CO[C@@]12[C@H](COC(N)=O)C3=C(C(=O)C(C)=C(N)C3=O)N1C[C@@H]1N[C@@H]12 [Mitomycin C] | – | – | – | – | 0.013 (active) | 0.196 | 0.00599 (active) | 0.0125 (active)
17 | Cc1c(O)c(=O)ccn1C [Deferiprone] | – | – | – | – | 0.993 | 1 | 1 | 0.978
18 | O=c1oc2cc(O)ccc2s1 [Tioxolone] | – | – | – | – | 1.02 | 0.989 | 0.999 | 1.02
19 | C[C@@H](O)[C@H]1C(=O)N2C(C(=O)O)=C(S[C@@H]3CN[C@H](CNS(N)(=O)=O)C3)[C@H](C)[C@H]12 [Doripenem monohydrate] | – | – | – | – | 0.00747 (active) | 0.00575 (active) | 0.00595 (active) | 0.00779 (active)
20 | O=c1[nH]c(=O)n(C2CCCO2)cc1F (stereo not drawn) [Tegafur] | – | – | – | – | 1.01 | 1 | 0.999 | 1
21 | C/C(=C\C(=O)OCCCCCCCCC(=O)O)C[C@@H]1OC[C@H](C[C@@H]2O[C@H]2[C@@H](C)[C@H](C)O)[C@@H](O)[C@H]1O [Mupirocin] | – | – | – | – | 1.04 | 0.403 | 0.0105 (active) | 1
22 | C[C@H]1[C@@H](O)O[C@@H]2O[C@@]3(C)CC[C@H]4[C@H](C)CC[C@@H]1[C@@]24OO3 [Artenimol] | – | – | – | – | 1.04 | 1 | 1 | 1.04
23 | OCCN1CCN(CC/C=C2/c3ccccc3Sc3ccc(C(F)(F)F)cc32)CC1 [Flupentixol dihydrochloride cis-(Z)] | – | – | – | – | 0.997 | 1.01 | 0.828 | 0.946

Row | SMILES | growth AUC normalised to DMSO control [1] | growth AUC normalised to DMSO control [2] | growth AUC normalised to DMSO control [3] | growth AUC normalised to DMSO control [4] | growth AUC normalised to DMSO control [5] | growth AUC normalised to DMSO control [6] | growth AUC normalised to DMSO control [7] | growth AUC normalised to DMSO control [8]
24 | NCCc1c[nH]cn1 [Histamine dihydrochloride] | – | – | – | – | 0.979 | 1 | 0.982 | 0.991
25 | CC=CC1=C(C(=O)O)N2C(=O)[C@@H](NC(=O)[C@H](N)c3ccc(O)cc3)[C@H]2SC1 [Cefprozil] | – | – | – | – | 1.42 | 1.01 | 0.983 | 1.45
26 | COC(=O)C1=C(C)NC(C)=C(C(=O)O[C@H]2CCN(Cc3ccccc3)C2)[C@H]1c1cccc([N+](=O)[O-])c1 [Barnidipine Hydrochloride] | – | – | – | – | 1.11 | 0.998 | 0.961 | 1.1
27 | CN1CCC[C@@H]1Cc1c[nH]c2ccc(CCS(=O)(=O)c3ccccc3)cc12 [Eletriptan] | – | – | – | – | 1.05 | 0.987 | 0.958 | 1.04
28 | CCOC(=O)O[C@]1(C(=O)OCCl)CC[C@H]2[C@@H]3CCC4=CC(=O)C=C[C@]4(C)[C@H]3[C@@H](O)C[C@@]21C [Loteprednol etabonate] | – | – | – | – | 0.862 | 1.01 | 0.953 | 0.853
29 | CCOCC(O)COc1ccc(NC(=O)CC[S+](C)C)cc1 (stereo not drawn) [Suplatast Tosylate] | – | – | – | – | 1.01 | 1 | 1 | 0.998
30 | CC1CC(OC(=O)C(O)c2ccccc2)CC(C)(C)C1 (stereo not drawn) [Cyclandelate] | – | – | – | – | 0.975 | 1 | 0.903 | 0.983
31 | CN(C)c1ccc2nc3ccc(=[N+](C)C)cc-3sc2c1 [Methylene blue] | – | – | – | – | 1.02 | 0.98 | 0.862 | 1
32 | CN[C@@H]1CCc2[nH]c3ccc(C(N)=O)cc3c2C1 [Frovatriptan succinate] | – | – | – | – | 1.02 | 1 | 1 | 1.02
33 | CO[C@@H]1[C@@H](OC(N)=O)[C@@H](O)[C@H](Oc2ccc3c(O)c(NC(=O)c4ccc(O)c(CC=C(C)C)c4)c(=O)oc3c2C)OC1(C)C [Novobiocin sodium salt] | – | – | – | – | 0.021 (active) | 0.999 | 0.0104 (active) | 0.0285 (active)
34 | COc1ccc(C(=O)CC(=O)c2ccc(C(C)(C)C)cc2)cc1 [Avobenzone] | – | – | – | – | 0.911 | 0.992 | 0.976 | 0.939
35 | CC(C)(C)C(=O)C(Oc1ccc(Cl)cc1)n1ccnc1 (stereo not drawn) [Climbazole] | – | – | – | – | 0.984 | 0.993 | 0.953 | 0.968
36 | CCC(=O)O[C@@H]1CC(=O)O[C@H](C)C/C=C/C=C/[C@H](O)[C@H](C)C[C@H](CC=O)[C@H](O[C@@H]2O[C@H](C)[C@@H](O[C@H]3C[C@@](C)(O)[C@@H](OC(=O)CC)[C@H](C)O3)[C@H](N(C)C)[C@H]2O)[C@H]1OC [Midecamycin] | – | – | – | – | 0.0119 (active) | 0.998 | 0.0799 (active) | 0.00894 (active)
37 | C#CCN[C@@H]1CCc2ccccc21 [Rasagiline] | – | – | – | – | 0.96 | 1 | 0.982 | 0.989
38 | CC(=O)Oc1ccc(C(=C2CCCCC2)c2ccc(OC(C)=O)cc2)cc1 [Cyclofenil] | – | – | – | – | 0.904 | 0.997 | 0.972 | 0.903
39 | CCCCC(=O)N(Cc1ccc(-c2ccccc2-c2nnn[nH]2)cc1)[C@H](C(=O)O)C(C)C [Valsartan] | – | – | – | – | 1.02 | 1.02 | 1.02 | 1.04
40 | NC[C@H]1O[C@H](O[C@H]2[C@H](O)[C@@H](O[C@H]3O[C@H](CO)[C@@H](O)[C@H](N)[C@H]3O)[C@H](N)C[C@@H]2N)[C@H](N)[C@@H](O)[C@@H]1O [Kanamycin B] | – | – | – | – | 1.14 | 0.947 | 1.02 | 1.1
41 | CC(/C=C1\SC(=S)N(CC(=O)O)C1=O)=C\c1ccccc1 [Epalrestat] | – | – | – | – | 1.05 | 1.01 | 0.921 | 1.01
42 | CC(C)COC(=O)OCN1C(=O)CN(CCN2CC(=O)N(COC(=O)OCC(C)C)C(=O)C2)CC1=O [Sobuzoxane] | – | – | – | – | 1.08 | 0.998 | 1 | 1.04
43 | C[C@H](NCc1ccc(OCc2cccc(F)c2)cc1)C(N)=O [Safinamide] | – | – | – | – | 1.01 | 0.986 | 1 | 1.02
44 | Cc1nc2n(c(=O)c1CCN1CCC(c3noc4cc(F)ccc34)CC1)CCCC2O (stereo not drawn) [Paliperidone] | – | – | – | – | 0.958 | 0.997 | 0.985 | 0.976
45 | C=CCOc1ccc(CC(=O)O)cc1Cl [Alclofenac] | – | – | – | – | 1.12 | 1 | 0.959 | 1.06
46 | CC[C@H](C)[C@H](NC(=O)[C@H](Cc1ccc(O)cc1)NC(=O)[C@@H](NC(=O)[C@H](CCCN=C(N)N)NC(=O)[C@@H](N)CC(=O)O)C(C)C)C(=O)N[C@@H](Cc1cnc[nH]1)C(=O)N1CCC[C@H]1C(=O)N[C@@H](Cc1ccccc1)C(=O)O [Angiotensin II (Human) Trifluoroacetic acid salt] | – | – | – | – | 1.1 | 0.997 | 1.02 | 1.1
